In PubChem BioAssay:
Records with an inconclusive call do not appear. Activity calls are given as the source filed them.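 Rule for the calls, unless noted: active = binding below the plate cutoff, the plate median minus 3 SD, with a reading above zero; inconclusive = below the plate cutoff but reading exactly zero; inactive = the rest.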

Columns and labels:
[1] = yeast TOR pathway RPL19A-GFP modulators, primary screen, cell-based, S. cerevisiae, multiplex flow cytometry (AID 1862; in the data active = percent of DMSO control GFP below about 86%;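 note: lower values mimic rapamycin by blocking the RPL19A rise seen in DMSO cells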); conditions: S. cerevisiae RPL19A-GFP strain, flow cytometry fluorescence, 3 h; at 10 µM; stronger effect = lower value
[2] = modulators of MEP2-GFP levels in yeast, primary screen, S. cerevisiae, multiplex flow cytometry (AID 1867;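 active = GFP response, as percent of the DMSO control, above the screen-wide mean plus 3 SD, about 139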;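 note: median GFP channel fluorescence of barcode-gated MEP2-GFP cells measured by flow cytometry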); conditions: S. cerevisiae MEP2-GFP strain, 3 h, at 10 µM, stronger effect = higher value, 100% means same as DMSO wells
[3] = modulators of CIT2-GFP expression in yeast, primary screen, S. cerevisiae, GFP fusion, multiplex flow cytometry (AID 1870;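 active = percent response above a set limit, the screen-wide mean plus 3 SD, cut at about 130% in these data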;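 note: barcoded CIT2-GFP strain pooled with four other GFP strains with rapamycin as positive control; median GFP fluorescence per well over plate mean of DMSO wells so 100% = DMSO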); conditions: 3 h, at 10 µM, stronger effect = higher value
[4] = modulators of LAP4-GFP expression in yeast, primary screen, S. cerevisiae, multiplex flow cytometry (AID 1873;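 active = GFP signal, as percent of the solvent control, above the screen mean plus 3 SD, about 149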); conditions: 3 h, at 10 µM, stronger effect = higher value
[5] = modulators of AGP1-GFP expression in yeast TOR pathway, primary screen, cell-based, multiplex flow cytometry, S. cerevisiae (AID 1887;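 active = GFP signal above the screen-wide mean plus 3 SD, that is over about 124.5% of the solvent control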;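 note: AGP1-GFP fusion strain of S. cerevisiae within a five-strain barcoded multiplex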); conditions: 3 h, at 10 µM, stronger effect = higher value
[6] = inhibitors of CD8+ T cell-vesicle binding, pilot screen, LFA-1/ICAM-1 modulator project, MLPCN validation set, flow cytometry (AID 2523;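 active = response below a set limit, under 55% cells CD8-positive and vesicle-bound, and CD8 cells' 90th-percentile brightness under 279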;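 for vesicle binding response: mean PE anti-B7-1 fluorescence of CD8+ cells relative to row control; 100% = QL9-loaded vesicles with DMSO vehicle in the same plate row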); conditions: 2C mouse CD8+ T cells, at 7 µM, stronger effect = lower value; double positive events: measured here: CD8+/vesicle+ event percentage
[7] = biological target: Integrin beta-1 (Homo sapiens) + Integrin alpha-4 (Homo sapiens) (UniProt P13612+P05556); experiment: inhibition of HUTS-21 binding to VLA-4, pilot screen, VLA-4 allosteric modulator project, U937 cells, HUTS-21 mAb, flow cytometry, validation set (AID 2674;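 active = inhibition above 50%, about 3 SD of the validation set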;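 note: antibody binding induced by the VLA-4 ligand LDV present at three times its Kd; 0% = LDV ligand with antibody and no compound and 100% = antibody without LDV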); conditions: HUTS-21 LIBS mAb binding, at 6.7 µM, stronger effect = higher value, binding induced by LDV ligand
Integrin beta-1 (Homo sapiens) + Integrin alpha-4 (Homo sapiens), sequence (P05556 whole entry, looked up): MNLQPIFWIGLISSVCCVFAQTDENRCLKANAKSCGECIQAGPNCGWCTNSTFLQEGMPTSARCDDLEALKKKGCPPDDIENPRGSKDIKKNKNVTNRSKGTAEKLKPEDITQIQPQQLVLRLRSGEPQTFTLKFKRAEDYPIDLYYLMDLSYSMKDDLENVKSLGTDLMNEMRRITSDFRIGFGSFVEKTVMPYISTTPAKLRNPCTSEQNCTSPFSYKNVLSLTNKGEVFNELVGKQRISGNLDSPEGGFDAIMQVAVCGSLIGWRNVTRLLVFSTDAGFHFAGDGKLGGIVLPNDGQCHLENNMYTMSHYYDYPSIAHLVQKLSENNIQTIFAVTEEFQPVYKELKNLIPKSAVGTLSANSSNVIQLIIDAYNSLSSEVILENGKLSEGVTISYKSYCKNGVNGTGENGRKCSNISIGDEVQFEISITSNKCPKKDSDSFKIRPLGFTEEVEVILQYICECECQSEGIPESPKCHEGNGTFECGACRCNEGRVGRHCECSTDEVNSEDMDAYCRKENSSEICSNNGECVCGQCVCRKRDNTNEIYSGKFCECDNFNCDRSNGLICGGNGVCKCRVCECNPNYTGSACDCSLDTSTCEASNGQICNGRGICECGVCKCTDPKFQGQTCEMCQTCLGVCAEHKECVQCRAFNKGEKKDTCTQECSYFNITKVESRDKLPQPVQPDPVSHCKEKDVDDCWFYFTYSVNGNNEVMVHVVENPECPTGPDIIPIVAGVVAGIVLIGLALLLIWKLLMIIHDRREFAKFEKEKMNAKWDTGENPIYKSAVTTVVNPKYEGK
Integrin beta-1 (Homo sapiens) + Integrin alpha-4 (Homo sapiens), sequence (P13612 whole entry, looked up): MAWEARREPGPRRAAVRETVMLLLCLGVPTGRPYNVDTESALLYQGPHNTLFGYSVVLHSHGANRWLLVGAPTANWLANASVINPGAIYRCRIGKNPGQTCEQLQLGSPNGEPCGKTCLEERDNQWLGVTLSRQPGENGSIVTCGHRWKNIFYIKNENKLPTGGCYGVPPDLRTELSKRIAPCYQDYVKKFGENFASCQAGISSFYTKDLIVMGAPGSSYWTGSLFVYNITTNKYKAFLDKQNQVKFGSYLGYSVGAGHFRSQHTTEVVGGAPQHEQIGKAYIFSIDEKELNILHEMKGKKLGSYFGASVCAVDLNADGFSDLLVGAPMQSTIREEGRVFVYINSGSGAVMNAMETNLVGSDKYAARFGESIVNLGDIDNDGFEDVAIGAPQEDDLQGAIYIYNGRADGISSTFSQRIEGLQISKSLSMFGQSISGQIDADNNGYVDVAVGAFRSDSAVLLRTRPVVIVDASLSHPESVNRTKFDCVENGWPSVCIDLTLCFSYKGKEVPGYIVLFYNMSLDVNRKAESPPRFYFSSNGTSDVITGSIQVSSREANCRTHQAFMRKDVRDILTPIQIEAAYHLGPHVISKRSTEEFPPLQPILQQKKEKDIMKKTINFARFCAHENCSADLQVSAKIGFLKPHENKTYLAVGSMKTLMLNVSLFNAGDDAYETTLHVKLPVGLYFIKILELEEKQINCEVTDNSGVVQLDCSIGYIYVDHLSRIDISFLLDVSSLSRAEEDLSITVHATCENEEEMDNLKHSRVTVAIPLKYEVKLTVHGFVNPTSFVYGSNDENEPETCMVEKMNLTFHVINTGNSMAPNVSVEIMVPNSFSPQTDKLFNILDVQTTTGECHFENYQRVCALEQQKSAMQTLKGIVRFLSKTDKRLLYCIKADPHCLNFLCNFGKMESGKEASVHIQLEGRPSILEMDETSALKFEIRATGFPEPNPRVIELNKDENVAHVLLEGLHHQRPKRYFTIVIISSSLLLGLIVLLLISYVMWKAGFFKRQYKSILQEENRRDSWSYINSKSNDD

[8] = superoxide lowering in aged yeast cells, pilot screen, validation compound set (AID 2706;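 active = superoxide response below 65% of plate, a cut near 3 SD across the whole screen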;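 note: yeast exposed to compound for one week at 30 degrees C before staining; 100% = mean of all compound wells on the same plate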); conditions: S. cerevisiae aging, superoxide DHE fluorescence; at 10 µM, stronger effect = lower value
[9] = biological target: Beta-adrenergic receptor kinase 1 (Homo sapiens) (UniProt P25098); experiment: GRK2 binders displacing RNA aptamer, biochemical, validation, human GRK2, bead flow cytometry (AID 488806;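 active = aptamer binding inhibition above 30%, about 3 SD of noise from non-fluorescent compounds; inactive = inhibition at or below 30%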); conditions: bead-bound GRK2, FAM-aptamer displacement, at 10 µM, stronger effect = higher value
Beta-adrenergic receptor kinase 1 (Homo sapiens), sequence (P25098 whole entry, looked up): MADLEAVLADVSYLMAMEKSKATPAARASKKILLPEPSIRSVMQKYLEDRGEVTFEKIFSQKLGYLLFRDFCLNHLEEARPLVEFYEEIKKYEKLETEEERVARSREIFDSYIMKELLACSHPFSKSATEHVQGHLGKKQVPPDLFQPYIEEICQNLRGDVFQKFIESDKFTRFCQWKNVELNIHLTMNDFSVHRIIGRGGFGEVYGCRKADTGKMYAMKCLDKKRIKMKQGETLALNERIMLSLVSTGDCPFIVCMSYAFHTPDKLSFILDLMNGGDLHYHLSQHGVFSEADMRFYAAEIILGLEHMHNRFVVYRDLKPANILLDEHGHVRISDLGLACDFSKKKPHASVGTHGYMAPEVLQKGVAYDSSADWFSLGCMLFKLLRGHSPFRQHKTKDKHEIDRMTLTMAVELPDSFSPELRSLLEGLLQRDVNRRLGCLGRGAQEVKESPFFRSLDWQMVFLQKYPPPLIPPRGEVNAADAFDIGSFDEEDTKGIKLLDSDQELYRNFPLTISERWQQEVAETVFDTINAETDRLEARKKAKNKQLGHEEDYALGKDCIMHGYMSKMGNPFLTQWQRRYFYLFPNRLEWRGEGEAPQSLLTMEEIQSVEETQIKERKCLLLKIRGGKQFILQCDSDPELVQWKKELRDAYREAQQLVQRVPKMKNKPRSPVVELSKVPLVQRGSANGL

[10] = biological target: AP-2 complex subunit beta (Homo sapiens) (UniProt P63010); experiment: inhibitors of arrestin peptide binding to AP2, pilot screen, biochemical, validation set, GST-AP2 beads, flow cytometry (AID 504541;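 active = inhibition above 54%, about 3 SD of non-fluorescent compounds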;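 note: AP2 carries R879A mutation and is captured from E. coli lysate; bead-bound FITC arrestin peptide fluorescence measuring arrestin peptide binding to AP2; 0% = DMSO wells and 100% = excess unlabeled arrestin peptide control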); conditions: FITC arrestin peptide, at 10 µM, stronger effect = higher value, AP2 beta2 appendage fragment, R879A mutant
AP-2 complex subunit beta (Homo sapiens), sequence (P63010 whole entry, looked up, the tested form may be a part, one chain of several): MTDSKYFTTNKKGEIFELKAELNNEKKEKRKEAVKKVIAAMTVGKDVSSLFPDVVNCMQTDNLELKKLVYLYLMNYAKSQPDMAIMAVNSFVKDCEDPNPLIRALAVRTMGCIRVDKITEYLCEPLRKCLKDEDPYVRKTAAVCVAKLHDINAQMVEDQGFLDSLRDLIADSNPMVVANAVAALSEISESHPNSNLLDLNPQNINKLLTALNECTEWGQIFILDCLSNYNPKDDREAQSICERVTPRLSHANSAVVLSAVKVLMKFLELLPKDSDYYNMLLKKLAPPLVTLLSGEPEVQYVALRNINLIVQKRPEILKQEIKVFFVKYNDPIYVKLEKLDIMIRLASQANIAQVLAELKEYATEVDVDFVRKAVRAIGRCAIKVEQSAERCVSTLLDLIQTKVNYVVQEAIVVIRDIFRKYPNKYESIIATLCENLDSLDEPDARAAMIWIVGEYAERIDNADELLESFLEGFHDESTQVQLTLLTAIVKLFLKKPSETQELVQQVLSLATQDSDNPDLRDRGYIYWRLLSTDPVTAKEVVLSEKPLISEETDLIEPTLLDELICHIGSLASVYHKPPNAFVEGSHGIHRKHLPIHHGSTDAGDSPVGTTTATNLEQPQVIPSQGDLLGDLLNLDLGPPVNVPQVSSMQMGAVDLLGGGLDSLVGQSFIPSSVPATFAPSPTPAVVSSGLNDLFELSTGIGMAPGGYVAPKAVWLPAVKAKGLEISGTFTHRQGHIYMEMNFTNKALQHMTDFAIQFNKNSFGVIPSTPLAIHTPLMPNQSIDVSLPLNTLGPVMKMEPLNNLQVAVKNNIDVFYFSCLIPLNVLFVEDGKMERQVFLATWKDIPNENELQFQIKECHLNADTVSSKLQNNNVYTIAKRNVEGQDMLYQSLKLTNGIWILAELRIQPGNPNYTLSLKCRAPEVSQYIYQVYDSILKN

[11] = yeast V-ATPase proton transport modulators, S. cerevisiae, pHLuorin, HTS validation (AID 504600; in the data active = response above about 15%;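 note: plate controls were DMSO for no effect and reference compound for full effect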); conditions: S. cerevisiae pHLuorin cytosolic pH, at 10 µM, stronger effect = higher value
[12] = test system: anti-desmoglein-3 scFv antibody binding to human DSG3; experiment: inhibitors of anti-DSG3 scFv binding to DSG3, pilot screen, biochemical, validation compound set, bead-based, flow cytometry (AID 588368); conditions: Protein G beads, DSG3-Fc, scFv-GFP binding, at 10 µM, stronger effect = lower value;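 note: signal is the median channel fluorescence of bead-bound GFP antibody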
[13] = inhibitors of fungal efflux pumps CDR1, CDR2, MDR1, pilot screen, validation compound set, multiplex, phenotypic (AID 588506;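 active = efflux inhibition above 0.42, the validation set average plus 4 SD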;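 note: Nile Red retained in cells so higher fluorescence means more efflux inhibition; 0 = negative control wells and 1 = enniatin B 25 µM full block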); conditions: S. cerevisiae pump-expressing triplex, Nile Red efflux flow cytometry; at 10 µM; stronger effect = higher value; the pumps come from Candida albicans
[14] = biological target: ATP-binding cassette sub-family B member 6 (Homo sapiens) (UniProt Q9NP58); experiment: ABCB6 transporter inhibitors, pilot screen, K562-ABCB6 cells, flow cytometry, validation set (AID 588550;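 active = inhibition above the screen-wide mean plus 3 SD, about 51%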;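 note: 0% = DMSO wells and 100% = benzethonium chloride 70 µM positive control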); conditions: K562-ABCB6 porphyrin accumulation, 1 h, at 10 µM, stronger effect = higher value
ATP-binding cassette sub-family B member 6 (Homo sapiens), sequence (Q9NP58 whole entry, looked up): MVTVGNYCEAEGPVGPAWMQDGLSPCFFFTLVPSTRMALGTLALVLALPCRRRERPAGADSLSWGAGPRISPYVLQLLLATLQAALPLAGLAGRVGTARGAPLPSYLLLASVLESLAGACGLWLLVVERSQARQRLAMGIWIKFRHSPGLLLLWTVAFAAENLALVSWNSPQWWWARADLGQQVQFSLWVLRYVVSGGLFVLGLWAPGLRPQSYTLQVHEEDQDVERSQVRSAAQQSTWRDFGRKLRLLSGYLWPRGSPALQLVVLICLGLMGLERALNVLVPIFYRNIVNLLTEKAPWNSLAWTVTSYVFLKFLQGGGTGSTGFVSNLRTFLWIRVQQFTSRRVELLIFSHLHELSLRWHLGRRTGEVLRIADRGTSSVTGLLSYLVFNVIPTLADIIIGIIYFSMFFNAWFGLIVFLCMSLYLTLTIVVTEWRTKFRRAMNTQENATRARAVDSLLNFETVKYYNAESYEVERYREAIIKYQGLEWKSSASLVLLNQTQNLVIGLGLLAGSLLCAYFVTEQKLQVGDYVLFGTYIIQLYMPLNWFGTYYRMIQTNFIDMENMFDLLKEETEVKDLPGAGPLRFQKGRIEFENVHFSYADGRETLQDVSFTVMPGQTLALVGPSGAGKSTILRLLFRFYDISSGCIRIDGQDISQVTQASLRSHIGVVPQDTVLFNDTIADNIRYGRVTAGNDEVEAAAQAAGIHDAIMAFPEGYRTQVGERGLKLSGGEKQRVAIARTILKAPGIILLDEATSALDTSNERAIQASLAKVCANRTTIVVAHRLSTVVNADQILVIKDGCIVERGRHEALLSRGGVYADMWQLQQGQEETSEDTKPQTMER

[15] = promoters of myeloid differentiation in arrested cells, primary screen, cell-based, GFP/MAC1 double positive, flow cytometry, validation set (AID 588685;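 active = differentiation response of at least 50%, scaled between solvent and reference control, from cells with both markers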;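 note: compound exposure lasts four days before antibody staining and flow analysis; 0% = DMSO wells and 100% = 5 µM fulvestrant positive control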); conditions: ER-HoxA9 marrow cells, stronger effect = higher value, normalized: vehicle 0, fulvestrant 100

CN=C1c2cc3cc(OC)ccc3n2CCN1C
inactive: percent of DMSO control GFP [1] 101% | GFP response vs DMSO [2] 97.9% | percent response of DMSO control [3] 102% | GFP response vs DMSO [4] 93.3% | GFP response, % of DMSO [5] 99% | vesicle binding response [6] 177% | inhibition [7] 11.9% | superoxide response (% of plate) [8] 103% | aptamer binding inhibition [9] 4% | inhibition [10] 14.9% | response [11] -2.85% | binding (% of control) [12] 98.8% | efflux inhibition (fraction of control) [13] 0.1 | inhibition [14] 2% | differentiation response [15] 12.7%
62%: double positive events [6]

CC(C)OC(=O)CC1C(=O)NCCN1C(=S)NC(=O)c1cccs1 (centres undefined)
63.2%: double positive events [6]
inactive: percent of DMSO control GFP [1] 98.1% | GFP response vs DMSO [2] 86.7% | percent response of DMSO control [3] 107% | GFP response vs DMSO [4] 98.4% | GFP response, % of DMSO [5] 107% | vesicle binding response [6] 190% | inhibition [7] 10% | superoxide response (% of plate) [8] 87.2% | aptamer binding inhibition [9] -2% | inhibition [10] -4.49% | response [11] 2.24% | binding (% of control) [12] 104% | efflux inhibition (fraction of control) [13] -0.2 | inhibition [14] 8% | differentiation response [15] 0%

COC(=O)c1ccc(COc2ccc3c(C)c(C)c(=O)oc3c2C)o1
inactive: percent of DMSO control GFP [1] 101% | GFP response vs DMSO [2] 97.9% | percent response of DMSO control [3] 96.9% | GFP response vs DMSO [4] 92.3% | GFP response, % of DMSO [5] 91.6% | vesicle binding response [6] 157% | inhibition [7] 14.7% | superoxide response (% of plate) [8] 96.2% | aptamer binding inhibition [9] 3% | inhibition [10] 4.76% | response [11] -2.54% | binding (% of control) [12] 102% | efflux inhibition (fraction of control) [13] 0.06 | inhibition [14] 11% | differentiation response [15] 9.49%
57.7%: double positive events [6]

CN(C)c1nc(N(C)C)nc(N(C)C)n1
63%: double positive events [6]
inactive: percent of DMSO control GFP [1] 94.6% | GFP response vs DMSO [2] 103% | percent response of DMSO control [3] 97.9% | GFP response vs DMSO [4] 97.4% | GFP response, % of DMSO [5] 94.2% | vesicle binding response [6] 181% | inhibition [7] 5.36% | superoxide response (% of plate) [8] 95.5% | aptamer binding inhibition [9] 0% | inhibition [10] 47.8% | response [11] -8.12% | binding (% of control) [12] 99.3% | inhibition [14] 9% | differentiation response [15] 14.3%
active: efflux inhibition (fraction of control) [13] 0.78
